Data from PubChem BioAssay AID686978 (National Center for Advancing Translational Sciences (NCATS), 2013).
Hit rate of the full screen: of about 420,000 compounds, about 64,000 (15%) were called active. About 27% were inconclusive and are not listed. The call rests on the fitted dose curve; in most records, active means well fitted inhibition curve with a large enough effect; inconclusive means small, poorly fitted or top-dose-only effect; inactive means flat fitted curve, though single readings scatter. The list is a sample of the results.

assay: qHTS for Inhibitors of human tyrosyl-DNA phosphodiesterase 1 (TDP1): qHTS in cells in absence of CPT; conditions: DT40 Tdp1-/- hTDP1 cells, no CPT, ATP luminescence, 48 h; activity change, negative = growth inhibition: at 46.2 µM (top of the series); further: nearly all actives have a fitted effect of over 55% in size
Procedure, shortened: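 Growth kinetics read by CellTiter-Glo luminescence after ≥48 hr at 37 °C. Cells: DT40 Tdp1-/- stably carrying human TDP1, 400 per well, compound exposure in the absence of CPT (DMSO vehicle).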
On the % scale 0 is the no-effect control and ±100 the full control effect; potency means the concentration at half of the fitted maximal effect.

Compound | activity change, negative = growth inhibition | Potency
CCC(=C/c1sc2ccc3ccccc3c2[n+]1C)/C=C1\Sc2ccc3ccccc3c2N1C |  | 0.092 µM (active)
O=C1c2ccccc2C(O)N1Cc1ccccc1 (centres undefined) | 11.4% (inactive) | 
CC(C)N1C(=O)C2C(C(=O)NC3CCCCC3)C3C=CC2(O3)C1C(=O)NC1CCCC1 (centres undefined) |  | inactive
COC(=O)c1sc(NC(=O)COC(=O)C2CCC2)c(C(=O)OC)c1C | -5.44% (inactive) | 
COc1ccccc1NC(=O)c1ccc2nc(N3C(=O)CCC3=O)sc2c1 | -2.13% (inactive) | 
O=C(Nc1cccc(Cl)c1)Nc1nnc(-c2ccccc2)o1 |  | 16.4 µM (active)
Cc1ccc2nc(-c3cccnc3)c(NC3CCCC3)n2c1 |  | 20.6 µM (active)
Cc1c(O)cc2c(c1C)O[C@](C)(CCC[C@H](C)CCC[C@H](C)CCCC(C)C)CC2 | -16.5% (inactive) | 
COc1ccccc1NC(=O)CCC(=O)OC(C)C(=O)c1ccccc1 (centres undefined) | 10.1% (inactive) | 
O=C(Nc1ccc(NC(=O)c2cccs2)cc1)c1ccc2ccccc2c1 | 1.73% (inactive) | 
CC(=O)c1ccc(Oc2cc(C)nc(-n3nc(C)cc3C)n2)cc1 |  | 0.58 µM (active)
C/C(=N\NC(=O)c1cccc([N+](=O)[O-])c1)c1cccnc1 | 9.04% (inactive) | 
CCN(CC)C(=O)N1CCN(C(=O)c2ccc(C)cn2)CC1 | -5.87% (inactive) | 
COc1ccc(-n2cnc3cc(C(=O)NC4CCCC4)ccc32)cc1 | -25.9% (inactive) | 
Cc1ccc(-c2nnc(Nc3ccc(C(=O)N(C)C)cc3)c3ccccc23)cc1S(N)(=O)=O | -1.51% (inactive) | 
Clc1ccc(C[n+]2cc(-c3ccc(Cl)cc3)n3c2CCC3)cc1 |  | 5.8 µM (active)
N#CCCN(C(=O)COC(=O)c1ccc(S(=O)(=O)N2CCCCCC2)cc1)c1ccccc1 | -20.9% (inactive) | 
Cc1nc(C)c(C(=O)Nc2cccc(C)c2C)o1 | -15.9% (inactive) | 
O=C(Nc1nnc(Cc2ccc(Cl)cc2)s1)c1ccncc1 | -9.95% (inactive) | 
COc1ccc(NC(=O)CN2CCN(S(=O)(=O)c3ccc(F)cc3)CC2)cc1Cl | -18% (inactive) | 
Cc1c(C)c2ccc(OCC(=O)N3CCC(C(=O)O)CC3)c(C)c2oc1=O | -1.1% (inactive) | 
COc1cc2nc(C#Cc3nc4cc(OC)c(OC)cc4[nH]3)[nH]c2cc1OC | -2.38% (inactive) | 
O=C(NC(c1ccc(Cl)cc1)c1cnccn1)C1CCN(Cc2ccc(Cl)cc2)CC1 (centres undefined) |  | 20.6 µM (active)
COc1cc(C2C(C(=O)OCCC#N)=C(C)NC3=C2S(=O)(=O)c2ccccc23)cc(OC)c1OC (centres undefined) | 18.7% (inactive) | 
CC(=O)N(CN1C(=O)C2CC=CCC2C1=O)c1cccc(Cl)c1 (centres undefined) | -26.5% (inactive) | 

Compound | activity change, negative = growth inhibition | Potency
CCOc1ccc(C(=O)NC(=S)Nc2ccc(NC(=O)C(C)C)cc2)cc1[N+](=O)[O-] | 5.95% (inactive) | 
O=C(Nc1cc(=O)[nH]c2ncnn12)c1ccccc1Cl | -5.75% (inactive) | 
CCc1c(Nc2ccccc2C)nc(N)[nH]c1=O | -8.5% (inactive) | 
COc1cccc(OCCCN2CCCCCC2)c1 | 2.05% (inactive) | 
Cc1nc2nc(C)c(CCC(=O)N3CCN(c4ccccc4)CC3)c(C)n2n1 | 2.82% (inactive) | 
CCCCCC1CC(COc2ccccc2)OC1=O (centres undefined) | 0.957% (inactive) | 
CCC(=O)N1CCCc2ccccc21 | 3.1% (inactive) | 
COc1cccc(NC(=O)CS(=O)(=O)c2cn(CC(=O)N3CCOCC3)c3ccccc23)c1 | 0.349% (inactive) | 
CC(=O)c1ccc(NC(=O)N[C@@H](Cc2ccccc2)C(=O)O)cc1 | -2.61% (inactive) | 
C=CCn1cc(-c2cccc(C(F)(F)F)c2)cc(C#N)c1=O | -9.09% (inactive) | 
CC(C(=O)N(C)CC(=O)Nc1ccccc1C(F)(F)F)N1C(=O)c2ccccc2C1=O (centres undefined) | -26.8% (inactive) | 
COC(=O)[C@@]12C[C@@H](CC(=O)N3CCC(c4ccccc4)CC3)C(=O)N(Cc3ccccc3)C1=CCC(C)(C)C2 |  | 14.6 µM (active)
CNc1cncc(-c2ccc(NS(C)(=O)=O)cc2)n1 |  | 4.11 µM (active)
Cc1cc(C)c(C2C3=C(Nc4c2c(C)nn4-c2ccccn2)c2ccccc2C3=O)c(C)c1 (centres undefined) |  | 8.2 µM (active)
C[C@H](O)[C@@H]1C(=O)N2CCc3ccc(N4CCOCC4)cc3[C@@H]2C[C@@H]1N(C)C(=O)C(C)(C)C | 0.412% (inactive) | 
CCOCc1nnc(NC(=O)CSc2ccc(C)cc2)s1 | -19.2% (inactive) | 
CCOc1cc(S(=O)(=O)NC2CC(C)(C)NC(C)(C)C2)ccc1F | -14.5% (inactive) | 
O=C(NCc1cccc(Cl)c1)C1=CC=CN2CCS(=O)(=O)N=C12 | 26.7% (inactive) | 
CCCSc1ncc(Cl)c(C(=O)Nc2c(C(=O)Nc3ccccc3)oc3ccccc23)n1 | -8.39% (inactive) | 
CCCC(=O)n1nc(NCc2ccc(OC)cc2)nc1NCc1ccc(OC)cc1 | -12% (inactive) | 
O=C(c1cccs1)N1CCCC(c2nc(-c3ccc(F)cc3)no2)C1 (centres undefined) |  | 16.4 µM (active)
COc1cc(OC)c(C(=O)OCC(=O)N2CC(=O)Nc3ccccc32)cc1OC | 12.3% (inactive) | 
CCOc1ccc(-n2c(O)c(/C=N/c3ccnn3Cc3ccncc3)c3ccccc3c2=O)cc1 | 3.46% (inactive) | 
O=C(CNS(=O)(=O)c1ccc(Br)s1)NCc1ccc2c(c1)OCO2 | -10.7% (inactive) | 
